Assay [1] deals with Wnt5a (protein binding on small-molecule microarray). Description: Wnt5a binders on small-molecule microarray, primary screen, biophysical, 635/667 nm fluorescence (AID 1142).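 Also: fluorescence read at 667 nm with signal to noise per printed feature.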 The note with it: 635 nm fluorescence, higher = more signal.
Assay [2] is described as follows: cell viability in Huh7 cells, primary screen, cytotoxicity control for HCV replication inhibitor project, CellTiter-Glo luminescence, basal, 48 h (AID 1143).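 Also: Huh7 hepatoma cells carrying a hepatitis C replication reporter with no stimulus; test concentration not given here.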 The note with it: Huh7 HCV replicon, higher = more signal, called active from +8 up or from −8 down. Background: ATP-based viability assays read luminescence as a measure of living cells.
Assay [3] is described as follows: P. aeruginosa biofilm formation inhibitors, primary screen, PAO1 strain, BacTiter-Glo luminescence, LB-PBS (AID 1144). The note with it: 12 h, higher = more signal.
Assay [4] in a line: CREB reporter modulators without forskolin, primary screen, cell-based, PC12, CRE-LacZ reporter, unstimulated (AID 1145). The note with it: no forskolin, luminescence, 4.5 h, higher = more signal, called active from +8 up or from −8 down.
A short description of assay [5]: CREB reporter modulators under forskolin, primary screen, cell-based, PC12, CRE-LacZ reporter, forskolin-stimulated (AID 1146).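 Also: PC12 cells with 6xCRE LacZ reporter stimulated by forskolin 10 µM; beta-galactosidase reporter signal reflecting CREB driven transcription.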 The note with it: luminescence, 4.5 h, higher = more signal, called active from +8 up or from −8 down.
In assay [6] the target is Streptavidin (Streptomyces avidinii) (UniProt P22629). Description: streptavidin binders on small-molecule microarray, primary screen, artefact control for SMM compound annotation, biophysical, 635/667 nm fluorescence (AID 1147).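 Also: signal reflects streptavidin binding to arrayed compounds as a control protein.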 The note with it: streptavidin binding, higher = more signal.
Streptavidin (Streptomyces avidinii), sequence (P22629 whole entry, looked up): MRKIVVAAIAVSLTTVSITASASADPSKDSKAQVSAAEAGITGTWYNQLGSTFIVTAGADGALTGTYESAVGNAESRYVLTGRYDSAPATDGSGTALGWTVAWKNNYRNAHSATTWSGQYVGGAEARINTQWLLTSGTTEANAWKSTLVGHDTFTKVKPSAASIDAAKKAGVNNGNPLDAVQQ
Assay [7] in a line: small-molecule binders of probe aInhba, primary screen, biochemical, small-molecule microarray, 635/667 nm fluorescence (AID 1148).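 Also: score merges 667nm spot fluorescence with signal-to-noise for antibody binding to printed compounds.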 The note with it: higher = more signal.
The target of assay [8] is Torsin-1A (Homo sapiens) (UniProt O14656). Description: torsin A binders from cell lysate, primary screen, small-molecule microarray, wild-type, 635/667 nm (AID 1149). The note with it: COS7 hTOR1A-WT lysate, 635 nm fluorescence, higher = more signal.
Torsin-1A (Homo sapiens), sequence (O14656 whole entry, looked up): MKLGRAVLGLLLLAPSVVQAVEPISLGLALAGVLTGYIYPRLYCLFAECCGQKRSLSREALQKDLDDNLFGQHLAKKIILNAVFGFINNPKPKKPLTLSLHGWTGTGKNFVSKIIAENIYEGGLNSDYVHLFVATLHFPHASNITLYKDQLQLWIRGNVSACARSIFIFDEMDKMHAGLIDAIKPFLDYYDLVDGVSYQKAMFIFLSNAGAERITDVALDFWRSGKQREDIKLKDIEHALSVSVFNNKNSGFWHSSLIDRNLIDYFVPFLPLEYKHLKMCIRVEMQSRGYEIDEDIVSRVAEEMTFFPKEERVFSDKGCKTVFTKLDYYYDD
For assay [9] the target is unchanged. Description: small-molecule binders of mutant TOR1A in lysate, primary screen, cell lysate, small-molecule microarray, COS7 lysate, 635/667 nm fluorescence (AID 1150).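 Also: score pools 667 nm emission and signal to noise measuring lysate protein binding.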 The note with it: COS7 hTOR1A mutant lysate, 635 nm fluorescence, higher = more signal.
Assay [10] has as its system Sonic hedgehog protein (Shh). Nature of the assay: small-molecule binders of Shh protein, primary screen, biochemical, small-molecule microarray, 635/667 nm fluorescence (AID 1151).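 Also: Shh protein binding to compounds spotted on small-molecule microarray slides; score combines spot fluorescence intensity with signal-to-noise across triplicate slides.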 The note with it: small-molecule microarray binding, 635 nm fluorescence; higher = more signal.
A short description of assay [11]: E. coli DRC41 culture turbidity changes, primary screen, E. coli filamentation inducer project, strain DRC41, OD650, 48 h (AID 1152).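 Also: E. coli MC1000 strain DRC41 lacking acrAB efflux pump and sulA.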 The note with it: E. coli DRC41 (acrAB sulA), higher = more signal, called active from +8 up or from −8 down.
A short description of assay [12]: small-molecule binders of probe aLefty1, primary screen, biochemical, small-molecule microarray, 635/667 nm fluorescence (AID 1153).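 Also: score merges spot fluorescence with signal-to-noise ratio from the scanned slide images.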 The note with it: higher = more signal.
Assay [13] is described as follows: PSAC antagonists in infected red cells, primary screen, cell-based, P. falciparum Indochina, OD700, 1 h (AID 1154). The note with it: P. falciparum Indochina infected RBC osmotic lysis, higher = more signal, called active from +8 up or from −8 down.
Assay [14] can be described thus: PSAC antagonists in infected red cells, primary screen, cell-based, P. falciparum Indochina, OD700, 2 h (AID 1155).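 Also: lysis reports solute entry through the parasite surface anion channel PSAC; channel blockers reduce lysis of infected cells.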 The note with it: P. falciparum Indochina infected erythrocytes, osmotic lysis OD700; higher = more signal, called active from +8 up or from −8 down.
The nature of assay [15]: osmotic lysis modulators in infected erythrocytes, primary screen, PSAC antagonist project, cell-based, P. falciparum Indochina, OD700, 3 h (AID 1156). The note with it: higher = more signal, called active from +8 up or from −8 down.
The nature of assay [16]: PSAC antagonists in infected red cells, primary screen, cell-based, P. falciparum Indochina, OD700, 18 h (AID 1157). The note with it: P. falciparum Indochina infected erythrocytes, osmotic lysis OD700, 18 h; higher = more signal, called active from +8 up or from −8 down.
Assay [17] is described as follows: modulators of S6 phosphorylation in cells, primary screen, cell-based, A549, cytoblot, luminescence, serum-stimulated (AID 1158).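 Also: serum-stimulated A549 lung adenocarcinoma cells; signal is phosphorylated S6 detected by cytoblot immunostaining with HRP secondary.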 The note with it: A549 phospho-S6 cytoblot, 5 h, higher = more signal.
The target of assay [18] is NADPH oxidase 2 (Homo sapiens) (UniProt P04839). Description: NOX2-dependent H2O2 signal modulators, primary screen, NOX inhibitor project, cell-based, HEK293-NOX2, PMA-stimulated, Amplex Red fluorescence (AID 1159). Also: test concentration not given here. The note with it: 45 min, higher = more signal, called active from +8 up or from −8 down.
NADPH oxidase 2 (Homo sapiens), sequence (P04839 whole entry, looked up): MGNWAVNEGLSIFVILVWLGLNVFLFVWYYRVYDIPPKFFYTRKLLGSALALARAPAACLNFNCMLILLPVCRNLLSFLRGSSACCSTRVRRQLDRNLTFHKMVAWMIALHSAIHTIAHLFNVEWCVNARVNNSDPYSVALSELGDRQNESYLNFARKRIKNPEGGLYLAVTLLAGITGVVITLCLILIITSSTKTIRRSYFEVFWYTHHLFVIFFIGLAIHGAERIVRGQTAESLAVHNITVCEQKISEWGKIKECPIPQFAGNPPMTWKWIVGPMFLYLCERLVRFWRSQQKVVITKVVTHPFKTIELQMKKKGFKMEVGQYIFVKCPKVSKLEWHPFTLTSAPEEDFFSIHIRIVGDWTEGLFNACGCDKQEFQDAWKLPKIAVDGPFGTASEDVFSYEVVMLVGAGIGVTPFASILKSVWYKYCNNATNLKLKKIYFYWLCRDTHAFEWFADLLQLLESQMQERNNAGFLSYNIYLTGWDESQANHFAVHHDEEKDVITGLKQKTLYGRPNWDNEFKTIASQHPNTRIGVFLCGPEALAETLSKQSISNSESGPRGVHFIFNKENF
The target in assay [19] is NADPH oxidase 4 (Homo sapiens) (UniProt Q9NPH5). Nature of the assay: NOX4-dependent H2O2 signal modulators, primary screen, NOX inhibitor project, cell-based, HEK293-NOX4, tetracycline-induced, Amplex Red fluorescence (AID 1160). The note with it: 45 min, higher = more signal, called active from +8 up or from −8 down.
NADPH oxidase 4 (Homo sapiens), sequence (Q9NPH5 whole entry, looked up): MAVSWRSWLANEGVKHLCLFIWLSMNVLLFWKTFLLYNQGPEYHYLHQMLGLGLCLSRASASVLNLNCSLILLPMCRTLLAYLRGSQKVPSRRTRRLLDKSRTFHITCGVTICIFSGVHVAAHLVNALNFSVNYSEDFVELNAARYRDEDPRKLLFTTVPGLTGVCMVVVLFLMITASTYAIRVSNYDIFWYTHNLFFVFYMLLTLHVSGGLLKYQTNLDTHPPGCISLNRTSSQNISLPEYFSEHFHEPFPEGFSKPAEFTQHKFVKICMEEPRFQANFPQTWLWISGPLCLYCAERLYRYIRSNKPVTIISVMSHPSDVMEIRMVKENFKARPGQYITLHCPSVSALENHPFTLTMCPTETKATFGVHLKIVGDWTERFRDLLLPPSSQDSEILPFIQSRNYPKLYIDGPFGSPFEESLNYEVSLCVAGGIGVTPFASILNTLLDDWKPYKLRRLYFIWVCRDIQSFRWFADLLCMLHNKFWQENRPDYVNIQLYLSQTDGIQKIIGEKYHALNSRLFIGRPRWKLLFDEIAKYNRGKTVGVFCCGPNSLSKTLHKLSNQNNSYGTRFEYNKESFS
For assay [20], the target named is NADPH oxidase 5 (Homo sapiens) (UniProt Q96PH1). Description: NOX5-dependent H2O2 signal modulators, primary screen, NOX inhibitor project, cell-based, HEK293-NOX5, Amplex Red fluorescence (AID 1161). The note with it: HEK293-NOX5, ionomycin, 45 min, higher = more signal.
NADPH oxidase 5 (Homo sapiens), sequence (Q96PH1 whole entry, looked up): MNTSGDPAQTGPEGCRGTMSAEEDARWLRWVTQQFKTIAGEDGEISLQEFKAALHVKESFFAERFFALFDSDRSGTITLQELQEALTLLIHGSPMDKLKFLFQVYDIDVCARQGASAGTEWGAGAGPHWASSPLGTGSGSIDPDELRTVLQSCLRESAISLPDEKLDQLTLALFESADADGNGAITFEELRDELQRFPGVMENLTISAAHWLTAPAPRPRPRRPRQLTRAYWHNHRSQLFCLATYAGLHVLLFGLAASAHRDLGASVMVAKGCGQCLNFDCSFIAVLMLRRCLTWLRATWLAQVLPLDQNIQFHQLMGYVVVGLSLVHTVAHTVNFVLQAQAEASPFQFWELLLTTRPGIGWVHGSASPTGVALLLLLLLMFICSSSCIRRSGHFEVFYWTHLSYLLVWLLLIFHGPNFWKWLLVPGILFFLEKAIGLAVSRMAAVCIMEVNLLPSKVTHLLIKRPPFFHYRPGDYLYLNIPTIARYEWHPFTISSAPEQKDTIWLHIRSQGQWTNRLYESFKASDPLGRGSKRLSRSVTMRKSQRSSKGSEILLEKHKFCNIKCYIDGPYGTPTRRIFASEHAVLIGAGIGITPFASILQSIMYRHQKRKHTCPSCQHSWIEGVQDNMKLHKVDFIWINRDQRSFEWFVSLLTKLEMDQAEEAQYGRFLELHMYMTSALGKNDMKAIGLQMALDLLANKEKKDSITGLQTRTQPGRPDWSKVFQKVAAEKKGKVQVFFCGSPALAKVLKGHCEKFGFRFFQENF

Structures are written as SMILES. The source made the active and inactive calls. Unless noted, no rule for the calls is given here.

Regarding `C=C(/C(=C/C[C@H](OC(C)=O)c1cccc(OCCO)c1)c1cnc2ccccc2c1)C(C)C`, the composite z-score was found to be 0.217 in assay [1]; 0.653 in assay [6]; 0.124 in [7]; 0.04 in assay [8]; 0.491 in assay [9]; 2 in assay [10]. This compound also returned a composite z-score in assay [12] of -0.0141. Further, the z-score is -0.262 (inactive) in assay [2]; 0.424 (inactive) in assay [3]; 5.97 (inactive) in [4]; -0.323 (inactive) in assay [5]; -0.0902 (inactive) in assay [11]; 18.7 (active) in assay [13]. The z-score in assay [14] is 3.44 (inactive); in [15] it was 1.67 (inactive); in [16] it was 1.12 (inactive); in assay [17], -0.343; in [18], 0.175 (inactive); in [19], -0.456 (inactive). This compound yielded a z-score in assay [20] of -0.923.

As for `Cc1ccc(S[C@]2(C(=O)O)CC(=O)N(Cc3ccccc3Cl)[C@@H]2c2ccc(CO)cc2I)cc1`, the composite z-score was -0.3 in [1]; -0.657 in [6]; -0.649 in assay [7]; 0.294 in assay [8]; 0.396 in [9]; 0.0254 in assay [10]. Besides, the composite z-score in [12] is -0.814. The z-score in [2] is -2.09 (inactive); in assay [3] it was -0.309 (inactive); in assay [4], 1.2 (inactive); in assay [5], 3 (inactive); in assay [11], -0.754 (inactive); in assay [13] it was 8.88 (active). Further, the z-score in [14] was 1.4 (inactive); in [15], 0.767 (inactive); in [16], 0.744 (inactive); in [17], -0.0366; in [18], 3.66 (inactive); in [19], -2.51 (inactive). In assay [20], this compound registered a z-score of -0.915.

With `C=C(/C(=C/C[C@@H](OC(C)=O)c1cccc(OCCO)c1)c1cc(C(=O)OC)ccc1OC)C(C)C`, the composite z-score is 0.148 in [1]; -0.19 in [6]; -0.152 in assay [7]; 0.875 in [8]; 1.36 in assay [9]; 1.73 in [10]. The compound further gave a composite z-score in assay [12] of 0.0962. Further, the z-score in assay [2] was -1.38 (inactive); in assay [3], -0.251 (inactive); in [4], 3.49 (inactive); in assay [5] it was 0.32 (inactive); in assay [11], 0.546 (inactive); in [13] it was 9.43 (active). Further, the z-score is 1.6 (inactive) in [14]; 2.19 (inactive) in assay [15]; 0.75 (inactive) in assay [16]; 0.547 in assay [17]; -2.08 (inactive) in assay [18]; -1.07 (inactive) in assay [19]. Also, in [20], the z-score was -2.17.

Take `O=C1O[C@H](c2ccccc2)[C@H](c2ccccc2)N2[C@H]1[C@@H](C(=O)NC[C@H](O)c1ccccc1)[C@]1(C(=O)Nc3ccc(C#CCCO)cc31)[C@H]2c1ccc(OCCO)cc1`: the composite z-score amounted to 0.518 in assay [1]; 0.0889 in [6]; 0.0464 in assay [7]; 0.13 in assay [8]; 0.38 in [9]; 1.76 in [10]. This compound also gave a composite z-score in [12] of 0.138. Also, the z-score in [2] was -0.821 (inactive); in [3], -0.626 (inactive); in assay [4] it was 0.299 (inactive); in [5], 0.0413 (inactive); in assay [11], 0.0129 (inactive); in assay [13], 3.5 (inactive). The z-score in assay [14] was 1.19 (inactive); in [15], 0.123 (inactive); in assay [16], 0.663 (inactive); in assay [17], -0.268; in [18], 1.16 (inactive); in assay [19] it was 0.861 (inactive). The compound also had a z-score in [20] of 0.275.

Source of the values: PubChem BioAssay.
